Source: the supplement of paper PMC8728848
Many of the other results were omitted from the sample, so the strongest signals are more common in it than they were.

Experiments:
Test in all cases: glycan array binding signal (z-score within array); higher = stronger binding
Details in all cases: glycan notation: IUPAC condensed, linker removed; mutation: E41A
[1] = molecular target: Fuc(a1-2)Gal(b1-3)GalNAc(a1-3)[Fuc(a1-2)]Gal(b1-4)GlcNAc
Outline: (§1)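 The Consortium for Functional Glycomics database supplied 3228 glycan arrays, of which those lacking an available protein sequence were dropped. The binding signal, a within-array Z-score, was averaged across arrays of the same protein sequence and across linkers. Negative scores can be read as non-binding.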

[2] = molecular target: Fuc(a1-2)Gal(b1-4)GlcNAc(b1-2)Man
Outline: as §1

[3] = molecular target: Fuc(a1-2)Gal(b1-4)GlcNAc(b1-3)GalNAc
Outline: as §1

[4] = molecular target: Fuc(a1-2)[Gal(a1-3)]Gal(b1-4)[Fuc(a1-3)]Glc
Outline: as §1

[5] = molecular target: Fuc(a1-2)[GalNAc(a1-3)]Gal(b1-3)GlcNAc
Outline: as §1

[6] = molecular target: Fuc(a1-2)[GalNAc(a1-3)]Gal(b1-4)GlcNAc(b1-2)Man(a1-3)[Fuc(a1-2)[GalNAc(a1-3)]Gal(b1-4)GlcNAc(b1-2)Man(a1-6)]Man(b1-4)GlcNAc(b1-4)[Fuc(a1-6)]GlcNAc
Outline: as §1

[7] = molecular target: Fuc(a1-2)[GalNAc(a1-3)]Gal(b1-4)GlcNAc(b1-3)Gal(b1-4)GlcNAc(b1-3)Gal(b1-4)GlcNAc
Outline: as §1

[8] = molecular target: Fuc(a1-2)[GalNAc(a1-4)]Gal(b1-4)GlcNAc
Outline: as §1

[9] = molecular target: Fuc(a1-3)[Gal(b1-4)]GlcNAc
Outline: as §1

[10] = molecular target: Fuc(a1-3)[Gal3S(b1-4)]Glc
Outline: as §1

Gal(a1-2)Gal = molecular target: Gal(a1-2)Gal
Outline: as §1

Gal(a1-3)Gal(b1-3)GlcNAc = molecular target: Gal(a1-3)Gal(b1-3)GlcNAc
Outline: as §1

[11] = molecular target: Gal(a1-3)Gal(b1-3)[Fuc(a1-4)]GlcNAc(b1-2)Man(a1-3)[Gal(a1-3)Gal(b1-3)[Fuc(a1-4)]GlcNAc(b1-2)Man(a1-6)]Man(b1-4)GlcNAc(b1-4)GlcNAc
Outline: as §1

[12] = molecular target: Gal(a1-3)Gal(b1-4)[Fuc(a1-3)]GlcNAc
Outline: as §1

[13] = molecular target: Gal(a1-4)Gal(b1-4)GlcNAc(b1-2)Man(a1-3)[Gal(a1-4)Gal(b1-4)GlcNAc(b1-2)Man(a1-6)]Man(b1-4)GlcNAc(b1-4)GlcNAc
Outline: as §1

[14] = molecular target: Gal(b1-3)GalNAc(b1-3)Gal(a1-4)Gal(b1-4)Glc
Outline: as §1

[15] = molecular target: Gal(b1-3)GalNAc(b1-4)Gal(b1-4)Glc
Outline: as §1

[16] = molecular target: Gal(b1-3)GlcNAc(b1-2)Man(a1-3)[Gal(b1-3)GlcNAc(b1-2)Man(a1-6)]Man(b1-4)GlcNAc(b1-4)GlcNAc
Outline: as §1

[17] = molecular target: Gal(b1-3)GlcNAc(b1-6)Gal(b1-4)GlcNAc
Outline: as §1

[18] = molecular target: Gal(b1-4)GlcNAc(b1-2)Man(a1-3)[Gal(b1-4)GlcNAc(b1-2)Man(a1-6)]Man(b1-4)GlcNAc(b1-4)GlcNAc
Outline: as §1

[19] = molecular target: Gal(b1-4)GlcNAc(b1-2)Man(a1-3)[GlcNAc(b1-4)][Gal(b1-4)GlcNAc(b1-2)Man(a1-6)]Man(b1-4)GlcNAc(b1-4)GlcNAc
Outline: as §1

[20] = molecular target: Gal(b1-4)GlcNAc(b1-3)Gal(b1-4)GlcNAc(b1-2)[Gal(b1-4)GlcNAc(b1-3)Gal(b1-4)GlcNAc(b1-6)]Man(a1-6)[Gal(b1-4)GlcNAc(b1-3)Gal(b1-4)GlcNAc(b1-2)Man(a1-3)]Man(b1-4)GlcNAc(b1-4)GlcNAc
Outline: as §1

GalNAc(a1-3)Gal = molecular target: GalNAc(a1-3)Gal
Outline: as §1

GalNAc(a1-3)GalNAc = molecular target: GalNAc(a1-3)GalNAc
Outline: as §1

[21] = molecular target: GlcNAc(a1-4)Gal(b1-4)GlcNAc
Outline: as §1

[22] = molecular target: GlcNAc(b1-2)[GlcNAc(b1-4)]Man(a1-3)[GlcNAc(b1-4)][GlcNAc(b1-2)Man(a1-6)]Man(b1-4)GlcNAc(b1-4)GlcNAc
Outline: as §1

[23] = molecular target: GlcNAc(b1-3)Gal(b1-4)GlcNAc(b1-2)[GlcNAc(b1-3)Gal(b1-4)GlcNAc(b1-6)]Man(a1-6)[GlcNAc(b1-3)Gal(b1-4)GlcNAc(b1-2)Man(a1-3)]Man(b1-4)GlcNAc(b1-4)GlcNAc
Outline: as §1

[24] = molecular target: GlcNAc(b1-3)Gal(b1-4)GlcNAc(b1-3)Gal(b1-4)GlcNAc(b1-3)Gal(b1-4)GlcNAc(b1-3)Gal(b1-4)GlcNAc(b1-2)Man(a1-3)[GlcNAc(b1-3)Gal(b1-4)GlcNAc(b1-3)Gal(b1-4)GlcNAc(b1-3)Gal(b1-4)GlcNAc(b1-3)Gal(b1-4)GlcNAc(b1-2)Man(a1-6)]Man(b1-4)GlcNAc(b1-4)GlcNAc
Outline: as §1

[25] = molecular target: GlcNAc(b1-3)Gal(b1-4)GlcNAc(b1-3)Gal(b1-4)GlcNAc(b1-3)GalNAc
Outline: as §1

Kdn(a2-3)Gal(b1-4)Glc = molecular target: Kdn(a2-3)Gal(b1-4)Glc
Outline: as §1

[26] = molecular target: Man(a1-2)Man(a1-2)Man(a1-3)Man
Outline: as §1

[27] = molecular target: Man(a1-2)Man(a1-2)Man(a1-6)[Man(a1-3)]Man
Outline: as §1

Man(a1-2)Man(a1-3)Man = molecular target: Man(a1-2)Man(a1-3)Man
Outline: as §1

[28] = molecular target: Man(a1-2)Man(a1-3)[Man(a1-2)Man(a1-6)]Man
Outline: as §1

[29] = molecular target: Man(a1-2)Man(a1-3)[Man(a1-2)Man(a1-6)]Man(a1-6)[Man(a1-2)Man(a1-2)Man(a1-3)]Man
Outline: as §1

[30] = molecular target: Man(a1-2)Man(a1-3)[Man(a1-6)]Man(a1-6)[Man(a1-2)Man(a1-3)]Man(b1-4)GlcNAc(b1-4)GlcNAc
Outline: as §1

[31] = molecular target: Man(a1-2)Man(a1-6)[Man(a1-3)]Man(a1-6)[Man(a1-2)Man(a1-2)Man(a1-3)]Man
Outline: as §1

[32] = molecular target: Man(a1-2)Man(a1-6)[Man(a1-3)]Man(a1-6)[Man(a1-2)Man(a1-2)Man(a1-3)]Man(b1-4)GlcNAc(b1-4)GlcNAc
Outline: as §1

[33] = molecular target: Man(a1-3)[Man(a1-6)]Man(a1-6)[Man(a1-2)Man(a1-3)]Man(b1-4)GlcNAc(b1-4)GlcNAc
Outline: as §1

[34] = molecular target: Neu5Ac(a2-3)Gal(b1-3)GlcNAc(b1-2)Man(a1-3)[GlcNAc(b1-4)][Neu5Ac(a2-3)Gal(b1-3)GlcNAc(b1-2)Man(a1-6)]Man(b1-4)GlcNAc(b1-4)GlcNAc
Outline: as §1

[35] = molecular target: Neu5Ac(a2-3)Gal(b1-4)GlcNAc(b1-2)Man
Outline: as §1

[36] = molecular target: Neu5Ac(a2-3)Gal(b1-4)GlcNAc(b1-2)Man(a1-3)[GlcNAc(b1-4)][Neu5Ac(a2-3)Gal(b1-4)GlcNAc(b1-2)Man(a1-6)]Man(b1-4)GlcNAc(b1-4)GlcNAc
Outline: as §1

[37] = molecular target: Neu5Ac(a2-3)Gal(b1-4)GlcNAc(b1-2)[Neu5Ac(a2-3)Gal(b1-4)GlcNAc(b1-4)]Man(a1-3)[GlcNAc(b1-4)][Neu5Ac(a2-3)Gal(b1-4)GlcNAc(b1-2)[Neu5Ac(a2-3)Gal(b1-4)GlcNAc(b1-6)]Man(a1-6)]Man(b1-4)GlcNAc(b1-4)GlcNAc
Outline: as §1

[38] = molecular target: Neu5Ac(a2-3)Gal(b1-4)GlcNAc(b1-3)Gal(b1-4)GlcNAc(b1-3)[Neu5Ac(a2-3)Gal(b1-4)GlcNAc(b1-3)Gal(b1-4)GlcNAc(b1-6)]GalNAc
Outline: as §1

[39] = molecular target: Neu5Ac(a2-3)Gal6S(b1-4)[Fuc(a1-3)]GlcNAc
Outline: as §1

[40] = molecular target: Neu5Ac(a2-6)Gal(b1-4)GlcNAc(b1-2)Man(a1-3)[GlcNAc(b1-4)][Neu5Ac(a2-6)Gal(b1-4)GlcNAc(b1-2)Man(a1-6)]Man(b1-4)GlcNAc(b1-4)GlcNAc
Outline: as §1

[41] = molecular target: Neu5Ac(a2-6)Gal(b1-4)GlcNAc(b1-2)Man(a1-3)[Neu5Ac(a2-3)Gal(b1-4)GlcNAc(b1-2)Man(a1-6)]Man(b1-4)GlcNAc(b1-4)GlcNAc
Outline: as §1

[42] = molecular target: Neu5Ac(a2-6)Gal(b1-4)GlcNAc(b1-3)Gal(b1-4)GlcNAc(b1-3)Gal(b1-4)GlcNAc(b1-2)Man(a1-3)[Neu5Ac(a2-6)Gal(b1-4)GlcNAc(b1-3)Gal(b1-4)GlcNAc(b1-3)Gal(b1-4)GlcNAc(b1-2)Man(a1-6)]GalNAc
Outline: as §1

[43] = molecular target: Neu5Ac(a2-6)Gal(b1-4)GlcNAc(b1-3)Gal(b1-4)GlcNAc(b1-6)[Gal(b1-3)]GalNAc
Outline: as §1

[44] = molecular target: Neu5Ac(a2-8)Neu5Ac(a2-8)Neu5Ac(a2-3)Gal(b1-4)Glc
Outline: as §1

Neu5Gc(a2-6)GalNAc = molecular target: Neu5Gc(a2-6)GalNAc
Outline: as §1

B1: CVN-E41G (protein)
chain: MHHHHHHENLYFQSGNFSQACYNSAIQGSVLTSTCIRTNGGYNTSSIDLNSVIANVDGSLKWQGSNFIETCRNTQLAGSSELAAECKTRAQQFVSTKINLDDHIAAIDGTLKYE
For B1, the “glycan array binding signal (z-score)” value [1] was -0.16, the “glycan array binding signal (z-score)” value [2] was -0.09 and the “glycan array binding signal (z-score)” value [3] was -0.19. The “glycan array binding signal (z-score)” value [4] was -0.145, the “glycan array binding signal (z-score)” value [5] was -0.168 and the “glycan array binding signal (z-score)” value [6] was 1.61. The “glycan array binding signal (z-score)” value [7] was -0.123, the “glycan array binding signal (z-score)” value [8] was -0.221 and the “glycan array binding signal (z-score)” value [9] was -0.194. For the same binder, the “glycan array binding signal (z-score)” value [10] was -0.171, the “glycan array binding signal (z-score)” value (Gal(a1-2)Gal) was -0.221 and the “glycan array binding signal (z-score)” value (Gal(a1-3)Gal(b1-3)GlcNAc) was -0.192. The “glycan array binding signal (z-score)” value [11] was 1.41, the “glycan array binding signal (z-score)” value [12] was -0.243 and the “glycan array binding signal (z-score)” value [13] was 0.1. The “glycan array binding signal (z-score)” value [14] was -0.198, the “glycan array binding signal (z-score)” value [15] was -0.211 and the “glycan array binding signal (z-score)” value [16] was 0.128. The “glycan array binding signal (z-score)” value [17] was -0.121, the “glycan array binding signal (z-score)” value [18] was -0.227 and the “glycan array binding signal (z-score)” value [19] was -0.238. The “glycan array binding signal (z-score)” value [20] was 0.189, the “glycan array binding signal (z-score)” value (GalNAc(a1-3)Gal) was -0.219 and the “glycan array binding signal (z-score)” value (GalNAc(a1-3)GalNAc) was -0.252. The “glycan array binding signal (z-score)” value [21] was -0.214, the “glycan array binding signal (z-score)” value [22] was -0.211 and the “glycan array binding signal (z-score)” value [23] was -0.064. The “glycan array binding signal (z-score)” value [24] was -0.204, the “glycan array binding signal (z-score)” value [25] was -0.168 and the “glycan array binding signal (z-score)” value (Kdn(a2-3)Gal(b1-4)Glc) was -0.177. For the same binder, the “glycan array binding signal (z-score)” value [26] was 8.7, the “glycan array binding signal (z-score)” value [27] was 8.39 and the “glycan array binding signal (z-score)” value (Man(a1-2)Man(a1-3)Man) was 7.22. For the same binder, the “glycan array binding signal (z-score)” value [28] was 8.35, the “glycan array binding signal (z-score)” value [29] was 10.5 and the “glycan array binding signal (z-score)” value [30] was 5.81. The “glycan array binding signal (z-score)” value [31] was 9.42, the “glycan array binding signal (z-score)” value [32] was 6.36 and the “glycan array binding signal (z-score)” value [33] was 3.98. The “glycan array binding signal (z-score)” value [34] was 0.053, the “glycan array binding signal (z-score)” value [35] was 0.044 and the “glycan array binding signal (z-score)” value [36] was -0.212. The “glycan array binding signal (z-score)” value [37] was -0.177, the “glycan array binding signal (z-score)” value [38] was -0.218 and the “glycan array binding signal (z-score)” value [39] was -0.235. The “glycan array binding signal (z-score)” value [40] was -0.208, the “glycan array binding signal (z-score)” value [41] was -0.216 and the “glycan array binding signal (z-score)” value [42] was -0.108. For the same binder, the “glycan array binding signal (z-score)” value [43] was -0.172, the “glycan array binding signal (z-score)” value [44] was -0.226 and the “glycan array binding signal (z-score)” value (Neu5Gc(a2-6)GalNAc) was -0.18.
